From the supplement of paper PMC10849652
Of roughly 8,800 targets only a part is listed; those with a hit were picked by preference. About 0.5% of all pairs of compound and target were hits.

What was measured:
Assay in all cases: log2 fold change, soluble protein after heating vs DMSO (PISA); higher = thermal stabilisation; K562 lysate, 10 uM; active = over 0.2 and 3.5 SD of the protein, either way, in both replicates (recomputed)
[1] = compound: NCC(=O)Nc1ccc(-n2nc(C(F)(F)F)cc2-c2ccc3c(ccc4ccccc43)c2)cc1
Summary of the method: (§1)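 Pellets of K562 cells were dounce-homogenised in PBS pH 7.4 with 1 mM MgCl2, and the crude extract was held at 1 mg/mL protein for a 30 min treatment with 10 μM compound. Aliquots were heated for 3 min over 48°C-58°C and pooled before NP-40 was added to 0.5% at 4°C. The supernatant from 21,000xg for 90 min was quantified by TMTpro 16plex LC-MS/MS with channel sums equalised. Values are reported from duplicates as log-two fold change in thermal stability relative to solvent controls.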

[2] = compound: O=C(CCCCCCC(=O)Nc1ccccc1)NO [vorinostat]
Summary of the method: as §1

[3] = compound: O=C(O)c1ccc2c(c1)nc(Nc1cccc(Cl)c1)c1ccncc12 [silmitasertib]
Summary of the method: as §1

[4] = compound: O=C1NC(=O)C(c2cnc3ccccn23)=C1c1cn2c3c(cc(F)cc13)CN(C(=O)N1CCCCC1)CC2
Summary of the method: as §1

[5] = compound: c1cn2cc(-c3ccc4cn[nH]c4c3)nc(Nc3ccc(N4CCOCC4)cc3)c2n1 [entospletinib]
Summary of the method: as §1

Measured: log2 fold change

CIC (UniProt I3L2J0)
inactive: [1] -0.002 | [2] -0.108 | [3] -0.011 | [4] 0.075 | [5] 0.033

CIP2A (UniProt Q8TCG1)
inactive: [1] 0.043 | [3] 0.055 | [4] 0.011 | [5] 0.008
active: [2] -0.608

CNNM2 (UniProt Q9H8M5)
inactive: [1] 0.001 | [2] 0.068 | [3] 0.065 | [4] 0.051 | [5] -0.073

DHCR7 (UniProt Q9UBM7)
inactive: [1] -0.098 | [2] -0.022 | [3] 0.03 | [4] -0.004 | [5] 0.078

CNDP2 (UniProt Q96KP4)
inactive: [1] 0.023 | [2] 0.133 | [3] -0.025 | [4] -0.008 | [5] 0.01

DLG3 isoform 2 (UniProt Q92796)
inactive: [1] 0.067 | [2] -0.023 | [3] -0.025 | [4] -0.036 | [5] -0.007

DHX32 (UniProt Q7L7V1)
UniProt Q7L7V1, sequence (Q7L7V1 whole entry, looked up): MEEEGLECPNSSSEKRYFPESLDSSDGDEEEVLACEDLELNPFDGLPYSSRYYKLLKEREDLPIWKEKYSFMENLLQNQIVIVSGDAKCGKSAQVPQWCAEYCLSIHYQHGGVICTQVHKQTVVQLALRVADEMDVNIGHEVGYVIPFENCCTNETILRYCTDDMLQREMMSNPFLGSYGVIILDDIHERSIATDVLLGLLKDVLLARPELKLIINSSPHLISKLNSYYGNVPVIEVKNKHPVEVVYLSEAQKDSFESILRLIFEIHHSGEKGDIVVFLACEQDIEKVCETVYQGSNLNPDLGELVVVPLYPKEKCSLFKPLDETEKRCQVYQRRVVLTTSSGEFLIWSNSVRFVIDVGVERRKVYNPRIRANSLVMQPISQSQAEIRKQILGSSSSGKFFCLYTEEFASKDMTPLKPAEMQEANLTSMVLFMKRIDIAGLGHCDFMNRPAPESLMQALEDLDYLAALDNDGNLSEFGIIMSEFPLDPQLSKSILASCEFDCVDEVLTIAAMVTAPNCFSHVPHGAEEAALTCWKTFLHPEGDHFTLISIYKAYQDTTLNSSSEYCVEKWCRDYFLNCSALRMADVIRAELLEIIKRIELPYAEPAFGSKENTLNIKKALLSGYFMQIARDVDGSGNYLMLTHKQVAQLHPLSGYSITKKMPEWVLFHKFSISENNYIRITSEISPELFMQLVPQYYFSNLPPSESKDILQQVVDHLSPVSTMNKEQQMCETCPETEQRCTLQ
inactive: [1] -0.044 | [2] -0.351 | [3] 0.028 | [4] 0.097 | [5] -0.002

COASY isoform 2 (UniProt Q13057)
active: [2] -0.214
inactive: [1] 0.018 | [3] 0.075 | [4] 0.006 | [5] 0.019

CLASP1 (UniProt Q7Z460)
active: [2] -0.317
inactive: [1] 0.018 | [3] -0.015 | [4] -0.022 | [5] 0.029

DDB2 (UniProt Q92466)
inactive: [1] 0.054 | [2] 0.048 | [3] -0.022 | [4] -0.002 | [5] 0.019

CSNK1G3 (UniProt Q9Y6M4)
UniProt Q9Y6M4, sequence (Q9Y6M4 whole entry, looked up): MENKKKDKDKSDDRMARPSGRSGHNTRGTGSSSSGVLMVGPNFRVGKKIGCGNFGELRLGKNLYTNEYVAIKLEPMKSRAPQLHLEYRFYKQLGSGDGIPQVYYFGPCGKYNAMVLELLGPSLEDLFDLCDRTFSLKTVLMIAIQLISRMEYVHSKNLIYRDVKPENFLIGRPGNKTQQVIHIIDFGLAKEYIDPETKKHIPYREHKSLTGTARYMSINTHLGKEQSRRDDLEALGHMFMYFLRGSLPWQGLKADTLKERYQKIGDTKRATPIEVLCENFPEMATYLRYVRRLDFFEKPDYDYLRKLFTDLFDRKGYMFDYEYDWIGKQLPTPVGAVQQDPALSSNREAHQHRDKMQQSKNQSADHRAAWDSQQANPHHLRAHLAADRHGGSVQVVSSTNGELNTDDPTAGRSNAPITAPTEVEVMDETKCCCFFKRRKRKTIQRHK
inactive: [1] -0.004 | [2] -0.011 | [3] 0.055 | [4] -0.029 | [5] 0.039

DDAH1 (UniProt O94760)
UniProt O94760, sequence (O94760 whole entry, looked up): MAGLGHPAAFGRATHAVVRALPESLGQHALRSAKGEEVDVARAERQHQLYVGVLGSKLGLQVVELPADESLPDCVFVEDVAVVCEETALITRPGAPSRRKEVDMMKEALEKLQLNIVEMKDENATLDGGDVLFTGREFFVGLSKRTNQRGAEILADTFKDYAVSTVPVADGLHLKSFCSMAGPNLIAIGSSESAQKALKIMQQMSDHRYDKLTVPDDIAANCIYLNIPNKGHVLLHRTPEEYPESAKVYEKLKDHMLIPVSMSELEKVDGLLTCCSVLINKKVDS
inactive: [1] -0.076 | [2] 0.07 | [3] -0.035 | [4] 0.017 | [5] -0.014

DOCK8 (UniProt Q8NF50)
UniProt Q8NF50, sequence (Q8NF50 whole entry, looked up): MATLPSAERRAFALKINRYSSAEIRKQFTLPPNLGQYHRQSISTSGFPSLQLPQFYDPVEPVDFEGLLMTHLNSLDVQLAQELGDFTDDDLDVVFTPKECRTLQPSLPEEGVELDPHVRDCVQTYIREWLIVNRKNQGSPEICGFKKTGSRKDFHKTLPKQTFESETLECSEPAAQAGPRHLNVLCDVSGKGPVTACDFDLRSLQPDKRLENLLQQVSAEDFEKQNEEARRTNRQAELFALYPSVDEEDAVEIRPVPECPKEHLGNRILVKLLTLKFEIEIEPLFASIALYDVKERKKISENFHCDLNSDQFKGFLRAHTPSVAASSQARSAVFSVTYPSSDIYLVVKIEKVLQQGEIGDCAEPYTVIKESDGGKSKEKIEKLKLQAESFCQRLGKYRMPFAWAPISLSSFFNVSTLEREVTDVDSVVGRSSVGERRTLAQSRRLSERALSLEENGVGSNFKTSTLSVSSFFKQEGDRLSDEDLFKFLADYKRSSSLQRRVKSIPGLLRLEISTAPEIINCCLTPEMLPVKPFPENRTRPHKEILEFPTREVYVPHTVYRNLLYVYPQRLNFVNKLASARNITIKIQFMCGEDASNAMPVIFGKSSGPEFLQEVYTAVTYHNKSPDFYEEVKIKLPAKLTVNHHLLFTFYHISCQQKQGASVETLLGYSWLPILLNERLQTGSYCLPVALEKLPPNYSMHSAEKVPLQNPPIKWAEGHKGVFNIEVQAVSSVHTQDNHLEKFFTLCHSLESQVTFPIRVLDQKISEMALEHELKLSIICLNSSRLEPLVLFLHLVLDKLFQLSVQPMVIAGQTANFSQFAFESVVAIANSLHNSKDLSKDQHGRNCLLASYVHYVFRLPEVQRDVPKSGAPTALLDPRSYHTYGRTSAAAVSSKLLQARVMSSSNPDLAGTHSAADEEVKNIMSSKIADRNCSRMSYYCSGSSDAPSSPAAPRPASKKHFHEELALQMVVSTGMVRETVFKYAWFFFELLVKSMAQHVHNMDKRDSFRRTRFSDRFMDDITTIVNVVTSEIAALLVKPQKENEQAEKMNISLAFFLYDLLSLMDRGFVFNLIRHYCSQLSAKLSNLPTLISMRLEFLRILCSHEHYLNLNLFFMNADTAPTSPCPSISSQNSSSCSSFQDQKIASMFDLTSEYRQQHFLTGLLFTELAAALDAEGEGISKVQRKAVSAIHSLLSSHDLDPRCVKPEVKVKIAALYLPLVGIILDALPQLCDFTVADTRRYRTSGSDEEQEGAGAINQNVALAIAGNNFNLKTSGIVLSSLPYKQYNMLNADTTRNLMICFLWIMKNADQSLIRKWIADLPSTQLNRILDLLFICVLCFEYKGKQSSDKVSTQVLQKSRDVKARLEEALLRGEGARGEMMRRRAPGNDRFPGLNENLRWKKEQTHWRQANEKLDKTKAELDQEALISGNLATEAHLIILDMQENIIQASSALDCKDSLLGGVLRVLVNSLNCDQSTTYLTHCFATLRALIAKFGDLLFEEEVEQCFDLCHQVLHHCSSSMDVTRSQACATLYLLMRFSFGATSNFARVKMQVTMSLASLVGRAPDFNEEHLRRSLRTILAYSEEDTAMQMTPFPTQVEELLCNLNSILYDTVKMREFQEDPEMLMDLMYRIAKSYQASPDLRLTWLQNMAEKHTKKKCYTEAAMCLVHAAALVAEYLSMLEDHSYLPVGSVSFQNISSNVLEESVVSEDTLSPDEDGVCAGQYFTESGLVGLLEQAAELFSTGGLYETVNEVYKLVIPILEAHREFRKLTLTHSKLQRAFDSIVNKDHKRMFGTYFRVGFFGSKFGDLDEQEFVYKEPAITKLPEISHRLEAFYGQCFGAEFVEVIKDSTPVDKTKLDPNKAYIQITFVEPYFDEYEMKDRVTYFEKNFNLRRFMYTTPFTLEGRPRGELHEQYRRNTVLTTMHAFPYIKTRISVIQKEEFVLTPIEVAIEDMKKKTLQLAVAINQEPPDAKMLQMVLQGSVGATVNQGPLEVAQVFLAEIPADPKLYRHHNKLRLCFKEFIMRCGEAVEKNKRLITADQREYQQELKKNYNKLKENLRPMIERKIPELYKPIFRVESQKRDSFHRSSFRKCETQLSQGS
inactive: [1] -0.015 | [3] 0.06 | [4] 0.022 | [5] -0.052
active: [2] -0.489

CLUH, A0A494C0R8
inactive: [1] -0.115 | [2] 0.028 | [3] 0.069 | [4] 0.033 | [5] 0.033

CUEDC2 (UniProt Q9H467)
UniProt Q9H467, sequence (Q9H467 whole entry, looked up): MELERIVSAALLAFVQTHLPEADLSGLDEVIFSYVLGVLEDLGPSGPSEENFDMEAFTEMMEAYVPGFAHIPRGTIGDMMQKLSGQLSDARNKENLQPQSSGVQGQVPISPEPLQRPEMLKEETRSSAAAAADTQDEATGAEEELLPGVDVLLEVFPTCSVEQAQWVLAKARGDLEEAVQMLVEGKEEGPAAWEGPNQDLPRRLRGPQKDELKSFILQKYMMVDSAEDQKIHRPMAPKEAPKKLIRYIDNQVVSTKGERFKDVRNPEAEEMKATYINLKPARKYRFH
inactive: [1] -0.01 | [2] 0.151 | [3] -0.012 | [4] 0.003 | [5] 0.066

DNAJC24 (UniProt Q6P3W2)
UniProt Q6P3W2, sequence (Q6P3W2 whole entry, looked up): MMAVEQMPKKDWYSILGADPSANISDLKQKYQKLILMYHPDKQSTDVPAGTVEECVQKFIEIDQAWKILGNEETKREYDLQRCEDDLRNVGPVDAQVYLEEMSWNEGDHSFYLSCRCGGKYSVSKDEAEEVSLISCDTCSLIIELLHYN
inactive: [1] -0.159 | [2] 0.053 | [3] -0.017 | [4] -0.014 | [5] -0.046

CLCN3 (UniProt P51790)
inactive: [1] -0.165 | [2] -0.171 | [3] 0.118 | [4] -0.245 | [5] 0.025

COL12A1 (UniProt Q99715)
inactive: [1] 0.29 | [2] 0.037 | [3] -0.079 | [4] 0.908 | [5] -0.036

CMPK2 (UniProt Q5EBM0)
UniProt Q5EBM0, sequence (Q5EBM0 whole entry, looked up): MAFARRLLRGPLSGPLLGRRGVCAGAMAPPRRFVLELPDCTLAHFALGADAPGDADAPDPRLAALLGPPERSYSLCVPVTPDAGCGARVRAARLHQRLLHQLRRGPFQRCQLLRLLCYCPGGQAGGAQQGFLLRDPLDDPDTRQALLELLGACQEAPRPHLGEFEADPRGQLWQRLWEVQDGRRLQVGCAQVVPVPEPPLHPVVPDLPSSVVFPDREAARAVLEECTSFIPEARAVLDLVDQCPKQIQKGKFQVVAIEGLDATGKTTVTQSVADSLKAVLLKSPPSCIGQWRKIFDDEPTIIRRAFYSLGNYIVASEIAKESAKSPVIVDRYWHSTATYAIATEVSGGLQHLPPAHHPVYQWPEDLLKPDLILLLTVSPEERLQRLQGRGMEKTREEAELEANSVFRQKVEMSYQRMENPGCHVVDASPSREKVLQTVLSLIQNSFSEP
active: [2] -0.323
inactive: [1] -0.002 | [3] 0.005 | [4] 0.064 | [5] 0

COX7B (UniProt P24311)
UniProt P24311, sequence (P24311 whole entry, looked up): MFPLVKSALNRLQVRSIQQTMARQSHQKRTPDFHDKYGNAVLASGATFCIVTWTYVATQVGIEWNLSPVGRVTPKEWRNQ
inactive: [1] -0.043 | [2] 0.081 | [3] 0 | [4] 0 | [5] 0.104

CHEK1 (UniProt O14757)
UniProt O14757, sequence (O14757 whole entry, looked up): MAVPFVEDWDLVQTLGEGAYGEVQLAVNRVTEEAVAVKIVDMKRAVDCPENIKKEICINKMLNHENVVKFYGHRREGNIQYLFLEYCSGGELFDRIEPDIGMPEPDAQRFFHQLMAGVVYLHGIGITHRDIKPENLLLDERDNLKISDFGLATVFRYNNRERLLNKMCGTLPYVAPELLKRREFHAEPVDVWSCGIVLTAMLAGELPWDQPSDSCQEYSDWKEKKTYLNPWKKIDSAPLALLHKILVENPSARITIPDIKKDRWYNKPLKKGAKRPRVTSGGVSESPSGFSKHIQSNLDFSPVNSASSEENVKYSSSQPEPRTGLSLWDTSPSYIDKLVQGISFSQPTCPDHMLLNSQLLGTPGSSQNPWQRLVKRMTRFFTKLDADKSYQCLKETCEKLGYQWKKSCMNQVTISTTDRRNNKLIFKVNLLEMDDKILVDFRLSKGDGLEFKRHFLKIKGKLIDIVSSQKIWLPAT
inactive: [1] 0.008 | [2] 0.086 | [3] 0.168 | [4] -0.014 | [5] 0.009
